# Experimental data reported in the supplement of paper PMC10037445.
# Whole data set: some 2,900 compounds, median “NF-kB SEAP reporter activity, fold change vs agonist alone” near 0.99, cut for the highest 2% near 2.6. The list comes from a sample in which the highest values are over-represented; it also holds similar structures and randomly drawn compounds.
# Key:
# RAW-Dual [1] = experiment: NF-kB SEAP reporter activity, fold change vs agonist alone; higher = enhanced NF-kB activity
# Outline: (§1)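 Cytotoxic wells were those whose IncuCyte confluency was below 70% of agonist controls in both mask sets. The cells were RAW-Dual macrophages at 50,000 cells/well in DMEM on 384-well plates, dosed with 50 nL of library stock by pin tool, stimulated with a PRR agonist 1 h later, and kept at 37 °C, 5% CO2 for 20 hours. IRF and NF-κB reporter activity, as fold change over agonist-alone wells, came from supernatant read by QuantiLuc luminescence and QuantiBlue absorbance, respectively.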
# RAW-Dual [2] = experiment: NF-kB SEAP reporter activity, fold change vs agonist alone; cytotoxicity flag (confluency mask): not cytotoxic; higher = enhanced NF-kB activity
# Outline: as §1
# RAW-Dual [3] = experiment: NF-kB SEAP reporter activity, fold change vs agonist alone; cytotoxicity flag (confluency mask): cytotoxic (confluency <70% of control); higher = enhanced NF-kB activity
# Outline: as §1
# [4] = library stock concentration (final ~1000-fold dilution): 2 mM, cytotoxicity flag (confluency mask): not cytotoxic, agonist: Imiquimod (TLR7) […]
# [5] = library stock concentration (final ~1000-fold dilution): 2 mM, cytotoxicity flag (confluency mask): not cytotoxic, agonist: MPLA (TLR4) […]
# [6] = library stock concentration (final ~1000-fold dilution): 10 mM, cytotoxicity flag (confluency mask): cytotoxic (confluency <70% of control), agonist: Imiquimod (TLR7) […]
# [7] = library stock concentration (final ~1000-fold dilution): 10 mM, cytotoxicity flag (confluency mask): cytotoxic (confluency <70% of control), agonist: MPLA (TLR4) […]
# [8] = agonist: ODN 1826 (TLR9) 0.5 ug/mL
# [9] = agonist: Pam2CSK4 (TLR2/6) 0.1 ug/mL
# [10] = agonist: Pam3CSK4 (TLR2/1) 0.1 ug/mL
# [11] = library stock concentration (final ~1000-fold dilution): 10 mM, cytotoxicity flag (confluency mask): not cytotoxic, agonist: Imiquimod (TLR7) […]
# [12] = library stock concentration (final ~1000-fold dilution): 10 mM, cytotoxicity flag (confluency mask): not cytotoxic, agonist: MPLA (TLR4) […]
structure (smiles),measurement,setting,value
CCC(=O)N1CCN(c2ccc(-n3c(=O)ccc4cnc5ccc(-c6cnc7ccccc7c6)cc5c43)cc2C(F)(F)F)CC1,NF-kB SEAP reporter activity,RAW-Dual [1]; [4],0.44
same,NF-kB SEAP reporter activity,RAW-Dual [1]; [5],1.51
Nc1ccc(-c2ccc3ncc4ccc(=O)n(-c5cccc(C(F)(F)F)c5)c4c3c2)cn1,NF-kB SEAP reporter activity,RAW-Dual [1]; [6],2.12
same,NF-kB SEAP reporter activity,RAW-Dual [1]; [7],2.7
COc1ccc(-c2ccc3ncc4c(c3c2)n(-c2ccc(N3CCNCC3)c(C(F)(F)F)c2)c(=O)n4C)cn1.O=C(O)/C=C\C(=O)O,NF-kB SEAP reporter activity,RAW-Dual [1]; [6],0.273
same,NF-kB SEAP reporter activity,RAW-Dual [1]; [7],0.298
CCC(=O)N1CCN(c2ccc(-n3c(=O)ccc4cnc5ccc(-c6cnc7ccccc7c6)cc5c43)cc2C(F)(F)F)CC1 (library stock concentration (final ~1000-fold dilution): 2 mM),NF-kB SEAP reporter activity,RAW-Dual [2]; agonist: LPS (TLR4) 0.1 ug/mL,1.55
same,NF-kB SEAP reporter activity,RAW-Dual [2]; [8],1.02
same,NF-kB SEAP reporter activity,RAW-Dual [2]; [9],0.421
same,NF-kB SEAP reporter activity,RAW-Dual [2]; [10],0.629
Nc1ccc(-c2ccc3ncc4ccc(=O)n(-c5cccc(C(F)(F)F)c5)c4c3c2)cn1 (library stock concentration (final ~1000-fold dilution): 10 mM),NF-kB SEAP reporter activity,RAW-Dual [3]; agonist: LPS (TLR4) 0.1 ug/mL,5.68
same,NF-kB SEAP reporter activity,RAW-Dual [3]; [8],2.16
same,NF-kB SEAP reporter activity,RAW-Dual [3]; [9],1.77
same,NF-kB SEAP reporter activity,RAW-Dual [3]; [10],3.14
CCNC1(C(N)=O)CCN(c2ncnc3c2nc(-c2ccccc2Cl)n3-c2ccc(Cl)cc2)CC1.Cl,NF-kB SEAP reporter activity,RAW-Dual [1]; [4],0.57
same,NF-kB SEAP reporter activity,RAW-Dual [1]; [5],0.847
CCNC1(C(N)=O)CCN(c2ncnc3c2nc(-c2ccccc2Cl)n3-c2ccc(Cl)cc2)CC1.Cl (library stock concentration (final ~1000-fold dilution): 2 mM),NF-kB SEAP reporter activity,RAW-Dual [2]; agonist: LPS (TLR4) 0.1 ug/mL,0.587
same,NF-kB SEAP reporter activity,RAW-Dual [2]; [8],0.493
same,NF-kB SEAP reporter activity,RAW-Dual [2]; [9],0.537
same,NF-kB SEAP reporter activity,RAW-Dual [2]; [10],0.482
COc1ccc(-c2ccc3c(N4CCOCC4C)nc(N4CCOCC4C)nc3n2)cc1CO (stereo not drawn) (library stock concentration (final ~1000-fold dilution): 10 mM),NF-kB SEAP reporter activity,RAW-Dual [2]; agonist: LPS (TLR4) 0.1 ug/mL,1.62
same,NF-kB SEAP reporter activity,RAW-Dual [2]; [8],1.12
same,NF-kB SEAP reporter activity,RAW-Dual [2]; [9],0.372
same,NF-kB SEAP reporter activity,RAW-Dual [2]; [10],0.555
COc1ccc(-c2ccc3c(N4CCOCC4C)nc(N4CCOCC4C)nc3n2)cc1CO (stereo not drawn),NF-kB SEAP reporter activity,RAW-Dual [1]; [11],1.11
same,NF-kB SEAP reporter activity,RAW-Dual [1]; [12],1.53
Cc1cc(O)c(-c2ccc(C(C)CN(C)C)cc2)c2c1[nH]c(=O)c1sccc12.Cl.Cl (stereo not drawn),NF-kB SEAP reporter activity,RAW-Dual [1]; [6],1.2
same,NF-kB SEAP reporter activity,RAW-Dual [1]; [7],1.37
Cc1cc(O)c(-c2ccc(C(C)CN(C)C)cc2)c2c1[nH]c(=O)c1sccc12.Cl.Cl (stereo not drawn) (library stock concentration (final ~1000-fold dilution): 10 mM),NF-kB SEAP reporter activity,RAW-Dual [3]; agonist: LPS (TLR4) 0.1 ug/mL,0.764
same,NF-kB SEAP reporter activity,RAW-Dual [3]; [8],0.357
same,NF-kB SEAP reporter activity,RAW-Dual [3]; [9],0.311
same,NF-kB SEAP reporter activity,RAW-Dual [3]; [10],0.482
CC(N)C12CC3CC(CC(C3)C1)C2.Cl (stereo not drawn) (library stock concentration (final ~1000-fold dilution): 10 mM),NF-kB SEAP reporter activity,RAW-Dual [2]; agonist: LPS (TLR4) 0.1 ug/mL,1.15
same,NF-kB SEAP reporter activity,RAW-Dual [2]; [8],0.619
same,NF-kB SEAP reporter activity,RAW-Dual [2]; [9],1.24
same,NF-kB SEAP reporter activity,RAW-Dual [2]; [10],0.847
CC(N)C12CC3CC(CC(C3)C1)C2.Cl (stereo not drawn),NF-kB SEAP reporter activity,RAW-Dual [1]; [12],1.06
O=C(Cn1nnc(-c2ccncc2)c1-c1ccccc1)Nc1ccc(-c2ccccc2)cn1,NF-kB SEAP reporter activity,RAW-Dual [1]; [11],0.711
same,NF-kB SEAP reporter activity,RAW-Dual [1]; [12],0.961
O=C(Cn1nnc(-c2ccncc2)c1-c1ccccc1)Nc1ccc(-c2ccccc2)cn1 (library stock concentration (final ~1000-fold dilution): 10 mM),NF-kB SEAP reporter activity,RAW-Dual [2]; agonist: LPS (TLR4) 0.1 ug/mL,1.06
same,NF-kB SEAP reporter activity,RAW-Dual [2]; [8],0.623
same,NF-kB SEAP reporter activity,RAW-Dual [2]; [9],0.34
same,NF-kB SEAP reporter activity,RAW-Dual [2]; [10],0.345
Cc1noc(C)c1-c1ccc2[nH]c(=O)n3c2c1OCC3c1ccccn1 (stereo not drawn),NF-kB SEAP reporter activity,RAW-Dual [1]; [11],1.5
same,NF-kB SEAP reporter activity,RAW-Dual [1]; [12],2.28
COc1cc2c(cc1-c1c(C)noc1C)ncc1[nH]c(=O)n(C(C)c3ccccn3)c12 (stereo not drawn),NF-kB SEAP reporter activity,RAW-Dual [1]; [6],2.61
same,NF-kB SEAP reporter activity,RAW-Dual [1]; [7],2.46
Cc1noc(C)c1-c1cnc2c(-c3ccc(C(=O)O)cc3)cn(C(C)c3ccccn3)c2c1 (stereo not drawn),NF-kB SEAP reporter activity,RAW-Dual [1]; [11],1.59
same,NF-kB SEAP reporter activity,RAW-Dual [1]; [12],2.29
Cc1noc(C)c1-c1cnc2c(-c3ccc(C(=O)O)cc3)cn(C(C)c3ccccn3)c2c1 (stereo not drawn) (library stock concentration (final ~1000-fold dilution): 10 mM),NF-kB SEAP reporter activity,RAW-Dual [2]; agonist: LPS (TLR4) 0.1 ug/mL,2.32
same,NF-kB SEAP reporter activity,RAW-Dual [2]; [8],1.73
same,NF-kB SEAP reporter activity,RAW-Dual [2]; [9],0.767
same,NF-kB SEAP reporter activity,RAW-Dual [2]; [10],2.09
Cc1noc(C)c1-c1ccc2[nH]c(=O)n3c2c1OCC3c1ccccn1 (stereo not drawn) (library stock concentration (final ~1000-fold dilution): 10 mM),NF-kB SEAP reporter activity,RAW-Dual [2]; agonist: LPS (TLR4) 0.1 ug/mL,1.61
same,NF-kB SEAP reporter activity,RAW-Dual [2]; [8],1.67
same,NF-kB SEAP reporter activity,RAW-Dual [2]; [9],0.501
same,NF-kB SEAP reporter activity,RAW-Dual [2]; [10],1.34
COc1cc2c(cc1-c1c(C)noc1C)ncc1[nH]c(=O)n(C(C)c3ccccn3)c12 (stereo not drawn) (library stock concentration (final ~1000-fold dilution): 10 mM),NF-kB SEAP reporter activity,RAW-Dual [3]; agonist: LPS (TLR4) 0.1 ug/mL,4.87
same,NF-kB SEAP reporter activity,RAW-Dual [3]; [8],2.55
same,NF-kB SEAP reporter activity,RAW-Dual [3]; [9],0.529
same,NF-kB SEAP reporter activity,RAW-Dual [3]; [10],1.93
C=CC(=O)N1CCC(C2CCNc3c(C(N)=O)c(-c4ccc(Oc5ccccc5)cc4)nn32)CC1 (stereo not drawn) (library stock concentration (final ~1000-fold dilution): 10 mM),NF-kB SEAP reporter activity,RAW-Dual [2]; agonist: LPS (TLR4) 0.1 ug/mL,0.708
same,NF-kB SEAP reporter activity,RAW-Dual [2]; [8],0.413
same,NF-kB SEAP reporter activity,RAW-Dual [2]; [9],0.25
same,NF-kB SEAP reporter activity,RAW-Dual [2]; [10],0.279
C=CC(=O)N1CCC(C2CCNc3c(C(N)=O)c(-c4ccc(Oc5ccccc5)cc4)nn32)CC1 (stereo not drawn),NF-kB SEAP reporter activity,RAW-Dual [1]; [11],0.477
same,NF-kB SEAP reporter activity,RAW-Dual [1]; [12],0.541
Cn1c(=O)cc(C(=O)Nc2ccc3c(c2)OCCO3)c2ccccc21 (library stock concentration (final ~1000-fold dilution): 10 mM),NF-kB SEAP reporter activity,RAW-Dual [2]; agonist: LPS (TLR4) 0.1 ug/mL,0.989
same,NF-kB SEAP reporter activity,RAW-Dual [2]; [8],1.02
same,NF-kB SEAP reporter activity,RAW-Dual [2]; [9],0.995
same,NF-kB SEAP reporter activity,RAW-Dual [2]; [10],1.07
Cn1c(=O)cc(C(=O)Nc2ccc3c(c2)OCCO3)c2ccccc21,NF-kB SEAP reporter activity,RAW-Dual [1]; [11],0.997
same,NF-kB SEAP reporter activity,RAW-Dual [1]; [12],0.999
